Some test systems named below: NCI-H23 lung; NCI-H226 lung; NCI-H322M lung; HOP-62 NSCLC; NCI-H460 lung; HOP-92 NSCLC; NCI-H522 lung; A549/ATCC NSCLC; 786-0 renal; COLO 205 colon; DU-145 prostate; K-562 leukemia; MALME-3M melanoma; MDA-MB-231 breast; RXF 393 renal; SF-268 CNS; SF-295 CNS; UACC-257 melanoma; M14 melanoma.
What all share (test): NCI-60 one-dose screen, 48 h (100 = growth as untreated, 0 = no growth, -100 = all killed)
Common to all, as to details: 10 µM unless noted

Structures are written as SMILES. About 83,000 compounds went through this panel and 20% of them were active in at least one assay; those are over-represented in the sample as a whole.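 Treatment: one concentration, 48 hours, 96-well format. Scoring: percent growth, with anything below 10 considered active.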 Values without a mark were called inactive. Calls of active or inactive are those of the source.

On to `CCOC(=O)C(Cc1cc(I)c(O)c(I)c1)NC(=O)c1ccccc1` (configuration not stated), for which the growth in the experiment with NCI-H23 lung was 102%; in the experiment on NCI-H226 lung it was 93.1%; in the experiment on NCI-H322M lung, 101%; in the experiment on HOP-62 NSCLC, 78.8%; with NCI-H460 lung, 104%; in the experiment with HOP-92 NSCLC, -14.2% (active). Besides, the growth in the experiment on NCI-H522 lung is 87.5%; in the experiment with A549/ATCC NSCLC, 83.8%; in the experiment with 786-0 renal it was 97.6%; in the experiment on COLO 205 colon it was 108%; in the experiment with DU-145 prostate, 109%; in the experiment on K-562 leukemia, 97.1%. Further, the growth with MALME-3M melanoma is 99.5%; in the experiment on MDA-MB-231 breast, 102%; with RXF 393 renal it was 99.1%; in the experiment on SF-268 CNS, 102%; with SF-295 CNS it was 101%; in the experiment with UACC-257 melanoma it was 92.7%. Also, the growth with M14 melanoma is 99.3%.

Take `COc1ccc(C(=O)/C=C/c2c[n+](=O)c3ccc(F)cc3n2[O-])cc1`: the growth with NCI-H23 lung is 98.7%; in the experiment on NCI-H226 lung, 102%; in the experiment with NCI-H322M lung, 118%; in the experiment with HOP-62 NSCLC, 104%; in the experiment on NCI-H460 lung, 119%; with HOP-92 NSCLC it was 85.7%. Moreover, the growth was 109% with NCI-H522 lung; 108% in the experiment with A549/ATCC NSCLC; 110% in the experiment on 786-0 renal; 127% in the experiment with COLO 205 colon; 110% in the experiment with DU-145 prostate; 102% in the experiment with K-562 leukemia. Also, the growth was 90.9% with MALME-3M melanoma; 106% in the experiment on MDA-MB-231 breast; 129% with RXF 393 renal; 96.8% in the experiment with SF-268 CNS; 102% in the experiment with SF-295 CNS; 106% with UACC-257 melanoma. In the experiment with M14 melanoma, the growth was 101%.

Turning to `CC/C(Cc1ccccc1)=C(/c1ccc(O)cc1)c1ccc(OCCN2CCCC2)cc1`, the growth in the experiment on NCI-H23 lung was 8.75% (active); in the experiment with NCI-H226 lung, 71.2%; in the experiment on NCI-H322M lung it was -18% (active); with HOP-62 NSCLC, -22.3% (active); with NCI-H460 lung it was -90.5% (active); with HOP-92 NSCLC, -12.8% (active). Besides, the growth in the experiment with NCI-H522 lung is -54.3% (active); in the experiment with A549/ATCC NSCLC, -59.1% (active); in the experiment on 786-0 renal, -83.6% (active); in the experiment with COLO 205 colon, -71.8% (active); in the experiment on DU-145 prostate it was -18.6% (active); in the experiment on K-562 leukemia, -10.1% (active). The growth in the experiment with MALME-3M melanoma was -72.5% (active); in the experiment with MDA-MB-231 breast it was -60.8% (active); with RXF 393 renal it was -65% (active); in the experiment with SF-268 CNS, 9.94% (active); with SF-295 CNS it was -63.1% (active); in the experiment with UACC-257 melanoma, -65.8% (active). Besides, in the experiment with M14 melanoma, the growth is -70.5% (active).

Regarding `c1ccc(-c2nc(N3CCOCC3)c3c4c(sc3n2)CCCCC4)nc1`, the growth with NCI-H23 lung is 66.9%; with NCI-H226 lung, 50.4%; with NCI-H322M lung, 67.3%; with HOP-62 NSCLC, 61%; in the experiment on NCI-H460 lung, 33.4%; in the experiment on HOP-92 NSCLC, -2.36% (active). Moreover, the growth with NCI-H522 lung was 29.5%; in the experiment on A549/ATCC NSCLC it was 51%; in the experiment with 786-0 renal it was 75.9%; with COLO 205 colon it was 52.4%; with DU-145 prostate, 71.5%; with K-562 leukemia it was 58%. Further, the growth is 32.6% in the experiment with MALME-3M melanoma; 60.4% in the experiment with MDA-MB-231 breast; 55.4% in the experiment on RXF 393 renal; 65.5% in the experiment with SF-268 CNS; 49.2% in the experiment on SF-295 CNS; 75.7% in the experiment on UACC-257 melanoma. For the same molecule, the growth in the experiment on M14 melanoma is 67.6%.

On to `COc1cc(C2C(C(=O)c3cccs3)=C(O)C(=O)N2CCN2CCOCC2)cc(OC)c1OC` (configuration not stated), for which the growth in the experiment with NCI-H23 lung is 103%; in the experiment with NCI-H226 lung, 103%; in the experiment on NCI-H322M lung it was 102%; in the experiment on HOP-62 NSCLC it was 107%; with NCI-H460 lung, 101%; in the experiment with HOP-92 NSCLC, 99.8%. For the same molecule, the growth in the experiment on NCI-H522 lung is 92.2%; in the experiment with A549/ATCC NSCLC it was 104%; in the experiment with 786-0 renal, 103%; in the experiment on COLO 205 colon, 111%; in the experiment with DU-145 prostate, 106%; with K-562 leukemia, 116%. For the same molecule, the growth is 107% in the experiment with MALME-3M melanoma; 111% in the experiment on MDA-MB-231 breast; 100% with RXF 393 renal; 97.9% in the experiment on SF-268 CNS; 100% with SF-295 CNS; 108% in the experiment with UACC-257 melanoma. The growth with M14 melanoma is 99.6%.

For `C=C1CCC2C3(C)COC(c4ccc(OC)cc4Br)OC3CCC2(C)C1/C=C/C1=CCOC1=O` (configuration not stated), the growth in the experiment with NCI-H23 lung was 52.7%; in the experiment on NCI-H226 lung, 63.1%; in the experiment on NCI-H322M lung, 97.6%; in the experiment on HOP-62 NSCLC it was 97.3%; with NCI-H460 lung, 65%; in the experiment on HOP-92 NSCLC, 84.8%. Further, the growth with NCI-H522 lung was 63.8%; in the experiment on A549/ATCC NSCLC, 58.2%; in the experiment with 786-0 renal, 77.6%; in the experiment on COLO 205 colon it was 118%; in the experiment with DU-145 prostate it was 86.6%; in the experiment with K-562 leukemia, 31.1%. Moreover, the growth with MALME-3M melanoma is 93.9%; with MDA-MB-231 breast, 78.7%; in the experiment with RXF 393 renal, 90%; with SF-268 CNS, 89%; in the experiment with SF-295 CNS it was 60.6%; with UACC-257 melanoma, 58.3%. The growth in the experiment with M14 melanoma is 87.3%.

For `NC(N)=Nc1ccc(S(=O)(=O)O)cc1`, the growth was 102% in the experiment on NCI-H23 lung; 105% in the experiment on NCI-H226 lung; 114% with NCI-H322M lung; 106% in the experiment on HOP-62 NSCLC; 109% in the experiment on NCI-H460 lung; 84.3% in the experiment on HOP-92 NSCLC. Also, the growth was 79.3% with NCI-H522 lung; 106% with A549/ATCC NSCLC; 98.3% in the experiment on 786-0 renal; 109% in the experiment with COLO 205 colon; 131% in the experiment with DU-145 prostate; 92.2% with K-562 leukemia. Moreover, the growth with MALME-3M melanoma is 103%; in the experiment on MDA-MB-231 breast, 93.6%; in the experiment on RXF 393 renal, 136%; in the experiment with SF-268 CNS, 110%; in the experiment with SF-295 CNS, 117%; in the experiment with UACC-257 melanoma it was 99.1%. For the same molecule, the growth in the experiment with M14 melanoma was 110%.

Consider `COc1cnc2c(c1)C(=O)c1c-2n(CCCN2CCCC2)c(=O)c2cc([N+](=O)[O-])ccc12`, for which the growth is -7.75% (active) with NCI-H23 lung; -79.4% (active) in the experiment on NCI-H226 lung; -11.9% (active) in the experiment on NCI-H322M lung; -16.8% (active) in the experiment on HOP-62 NSCLC; -60.1% (active) in the experiment on NCI-H460 lung; 16.4% with HOP-92 NSCLC. For the same molecule, the growth in the experiment on NCI-H522 lung was -31% (active); in the experiment with A549/ATCC NSCLC, -44.8% (active); in the experiment with 786-0 renal, -90.9% (active); with COLO 205 colon it was 2.24% (active); in the experiment on DU-145 prostate it was 3.15% (active); in the experiment on K-562 leukemia, -12.1% (active). The growth is -20.2% (active) in the experiment with MALME-3M melanoma; -49.1% (active) in the experiment with MDA-MB-231 breast; -88.7% (active) in the experiment with RXF 393 renal; 17.1% with SF-268 CNS; -6.13% (active) in the experiment with SF-295 CNS; -8.07% (active) in the experiment with UACC-257 melanoma. Also, in the experiment with M14 melanoma, the growth is 0.878% (active).

Values taken from PubChem BioAssay (NCI).
